# Measured values published in PubChem BioAssay (EPA / NIEHS).
# Where “and” joins values, the source holds several entries; their conditions need not be identical. Identical values can stand only once. Inconclusive results are not listed. More than one record can exist for a structure, and the calls need not agree. Calls of active or inactive are those of the source. How the source made its calls, unless noted: active means hit-call score of the fitted dose curve at least 0.9, where 1 is the maximum; inactive means score below 0.9.
# Assays:
# [1] = CCTE_Shafer_MEA_acute_LDH: CCTE's Lactate Dehydrogenase Assay for Cytotoxicity in the Neural Acute Assay, Shafer Lab (AID 2284086; active means hit-call score of the fitted dose curve at least 0.9, where 1 is the maximum;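 further: active means LDH release rises above DMSO vehicle level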)
# In short: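 Medium collected from MEA wells of primary rat cortical cultures (DIV 13 or 15) immediately after 40 min chemical exposure is assayed spectrophotometrically for lactate dehydrogenase activity. Endpoint fitted in positive direction versus DMSO.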
# [2] = CCTE_Shafer_MEA_dev_mutual_information_norm: CCTE's Neural Network Formation Assay for Mutual Information Normalization, Shafer Lab (AID 2284091);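 on AC50: mutual information between electrodes summarised as area under curve across four recording days; potency is for a decrease in mutual information relative to DMSO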
# In short: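 Exposure of primary rat cortical neurons began at plating and ran to DIV 12, with full media and treatment renewal after DIV 5 and 9 recordings. Mutual information AUC (DIV 5–12) was analysed for loss versus DMSO.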
# [3] = CCTE_Shafer_MEA_dev_correlation_coefficient_mean: CCTE's Neural Network Formation Assay for Mean Correlation Coefficient, Shafer Lab (AID 2284093);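 on AC50: well mean pairwise spike train correlation integrated as AUC over recording days 5 to 12; potency fitted for loss of correlation relative to DMSO vehicle wells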
# In short: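 Rat cortical cultures, 1.5 x 10^5 cells/well, dosed from day 0 for 12 days. Spontaneous spikes recorded DIV 5/7/9/12; electrode-pair correlation coefficients averaged, AUC taken. Fit in loss direction vs DMSO.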
# [4] = CCTE_Mundy_HCI_Cortical_Synap_Neur_Matur_NeuriteSpotCountPerNeuriteLength: CCTE's Synaptogenesis and Neurite Maturation Assay in rat cortical cells for Neurite Spot Count per Neurite Length, Mundy Lab (AID 2284210)
# In short: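 Neurite-associated synapse density (synaptophysin puncta per unit neurite length) is measured by fluorescence high-content imaging in rat cortical cultures treated from DIV 7 and fixed at DIV 12, with DMSO as negative control.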
# [5] = CCTE_Mundy_HCI_Cortical_Synap_Neur_Matur_BPCount: CCTE's Synaptogenesis and Neurite Maturation Assay in rat cortical cells for Branch Point Count, Mundy Lab (AID 2284211)
# In short: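 HCI read-out of branch points from MAP2/synaptophysin/Hoechst immunofluorescence; rat cortical cultures, AraC DIV 5, dosing DIV 7, fixed DIV 12; fit in positive direction vs DMSO baseline.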
# [6] = CCTE_Mundy_HCI_Cortical_NOG_NeuriteCount: CCTE's Neurite Outgrowth Assay in rat cortical cells for Neurite Count, Mundy Lab (AID 2284212);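 further: cells fixed about two days after chemical exposure began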
# In short: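 Rat cortical primary cells; compound added 2 h post-plating, 1/10 dilution of working solution. Anti-betaIII-tubulin/AF488 ICC; ArrayScan neurite count vs DMSO.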
# [7] = CCTE_Mundy_HCI_Cortical_NOG_NeuriteLength: CCTE's Neurite Outgrowth Assay in rat cortical cells for Neurite Length, Mundy Lab (AID 2284213);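 on AC50: neurites imaged about 48 to 50 h after chemical exposure began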
# In short: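 First, rat primary cortical cells were plated and, 2 h later, given test chemical as a 1/10 dilution. Finally, βIII-tubulin immunostaining enabled automated imaging of neurite length.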
# [8] = CCTE_Mundy_HCI_Cortical_Synap_Neur_Matur_NeuriteLength: CCTE's Synaptogenesis and Neurite Maturation Assay in rat cortical cells for Neurite Length, Mundy Lab (AID 2284214)
# In short: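 Cultures of rat primary cortical cells received chemical at DIV 7 and were fixed at DIV 12, after glial arrest with AraC at DIV 5. Neurite length was measured by automated imaging of MAP2 immunofluorescence.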
# [9] = CCTE_Mundy_HCI_Cortical_Synap_Neur_Matur_NeuriteSpotCountPerNeuron: CCTE's Synaptogenesis and Neurite Maturation Assay in rat cortical cells for Neurite Spot Count per Neuron Count, Mundy Lab (AID 2284215)
# In short: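 Rat primary cortical cells received AraC at DIV 5, then chemicals with a media change at DIV 7, and were fixed at DIV 12. Synaptophysin puncta on MAP2-stained neurites per neuron were counted by high-content imaging, fitted relative to DMSO.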
# [10] = CCTE_Mundy_HCI_Cortical_Synap_Neur_Matur_SynapseCount: CCTE's Synaptogenesis and Neurite Maturation Assay in rat cortical cells for Synapse Count, Mundy Lab (AID 2284218)
# In short: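 Cells were plated, allowed 2 hr to attach, treated with AraC at DIV 5, then exposed to chemicals from DIV 7 until DIV 12. After fixation and MAP2/synaptophysin immunolabelling, synapses per neuron were quantified by automated imaging against DMSO.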
# [11] = CCTE_Mundy_HCI_hN2_NOG_NeuriteCount: CCTE's Neurite Outgrowth Assay in human hN2 cells for Neurite Count, Mundy Lab (AID 2284219; active means hit-call score of the fitted dose curve at least 0.9, where 1 is the maximum)
# In short: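 In this morphology assay, hNP1-derived neurons received test chemical 2 h post-plating and were fixed two days later in warm paraformaldehyde/sucrose containing Hoechst 33342. Neurites, labelled by rabbit anti-βIII-tubulin (1:800) and Alexa Fluor-488 (1:500), were counted automatically.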
# [12] = CCTE_Mundy_HCI_hN2_NOG_NeuriteLength: CCTE's Neurite Outgrowth Assay in human hN2 cells for Neurite Length, Mundy Lab (AID 2284220; active means hit-call score of the fitted dose curve at least 0.9, where 1 is the maximum)
# In short: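 Using βIII-tubulin immunofluorescence and Hoechst nuclear counterstain, this component quantifies neurite length in hNP1-derived neurons.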
# [13] = CCTE_Mundy_HCI_hN2_NOG_NeuronCount: CCTE's Neurite Outgrowth Assay in human hN2 cells for Neuron Count, Mundy Lab (AID 2284221; active means hit-call score of the fitted dose curve at least 0.9, where 1 is the maximum)
# In short: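 Read-out is the number of betaIII-tubulin-positive neurons imaged by automated high-content analysis, with DMSO as negative control.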
# [14] = CCTE_Mundy_HCI_Cortical_Synap_Neur_Matur_NeuriteCount: CCTE's Synaptogenesis and Neurite Maturation Assay in rat cortical cells for Neurite Count, Mundy Lab (AID 2284222);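 on outcome: exposure from day 7 to day 12 in vitro with readout at day 12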
# In short: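 Primary rat cortical cells were plated, treated with AraC at DIV 5, then exposed to chemicals from DIV 7 through DIV 12. After fixation and immunostaining for MAP2 and synaptophysin, imaging quantified neurites, with DMSO as the negative control.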
# [15] = UKN2_HCS_IMR90_neural_migration: University of Konstanz (UKN) Leist Lab Neural Crest Cell Migration Assay in human induced IMR90 Pluripotent Stem Cells (UKN2) (AID 2284204); conditions: actives raise or lower the signal
# In short: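 Using a 96-well stopper format with PLO/laminin/fibronectin coating, neural crest cells from iPSC migrate in cytokine-supplemented N2-S medium; after 24 h, chemicals are applied for a further 24 h, then cells are imaged after dye staining.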
# [16] = IUF_NPC1b_proliferation_BrdU_72hr: Leibniz Research Institute for Environmental Medicine (IUF) 72-hour Neural Progenitor Cell Bromodeoxyuridine (BrdU) Proliferation Assay (NPC1b) (AID 2284207)
# In short: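 Neural progenitor spheres of human fetal origin are treated for three days; BrdU added for the last 16 h is quantified by luminescence ELISA, with DMSO as baseline and EGF/FGF omission as positive control.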
# [17] = IUF_NPC1a_proliferation_area_72hr: Leibniz Research Institute for Environmental Medicine (IUF) 72-hour Neural Progenitor Cell Proliferation Area Assay (NPC1a) (AID 2284208)
# In short: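 Read-out: increase in sphere area over 72 h by automated phase-contrast imaging, fitted in positive direction versus DMSO baseline. One hNPC sphere (0.25-0.35 mm) per well in EGF/FGF medium; growth-factor withdrawal served as positive control.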
# [18] = IUF_NPC1_viability_72hr: Viability Assessment at 72 hours in the Leibniz Research Institute for Environmental Medicine (IUF) Neural Progenitor Cell Proliferation Assay (NPC1) (AID 2284209)
# In short: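 Spheres of primary human neural progenitors were plated singly in proliferation medium and treated for 72 h. Mitochondrial reduction of resazurin was then measured by fluorescence and analysed against DMSO controls.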
structure (smiles),measurement,setting,value
Nc1c(Cl)cc([N+](=O)[O-])cc1Cl,AC50,[1],0.0105 µM (active)
CCOP(=O)(SC(C)CC)N1CCSC1=O (configuration not stated),outcome,[2],inactive
same,outcome,[3],inactive
same,outcome,[4],inactive
same,outcome,[5],inactive
same,outcome,[6],inactive
same,outcome,[7],inactive
same,outcome,[8],inactive
same,outcome,[9],inactive
same,outcome,[10],inactive
same,outcome,[11],inactive
same,outcome,[12],inactive
same,outcome,[13],inactive
same,outcome,[14],inactive
COP(=O)(OC)OC(Br)C(Cl)(Cl)Br (configuration not stated),AC50,[2],4.85 µM (active) and 13 µM (active)
same,AC50,[3],8.49 µM (active) and 16 µM (active)
same,AC50,[15],25.4 µM (active)
same,AC50,[16],50.1 µM (active)
same,AC50,[17],26.6 µM (active)
same,outcome,[18],inactive
same,outcome,[4],inactive
same,AC50,[5],50 µM (active) and 27.8 µM (active)
same,AC50,[6],31.5 µM (active) and 30.7 µM (active)
same,AC50,[7],29.4 µM (active) and 20.6 µM (active)
same,AC50,[8],32.5 µM (active) and 41.6 µM (active)
same,AC50,[9],50 µM (active) and 10.7 µM (active)
same,AC50,[10],23.2 µM (active) and 9.92 µM (active)
same,AC50,[14],50 µM (active)
same,outcome,[14],inactive
CCCSP(=O)(OCC)SCCC,AC50,[2],9.23 µM (active) and 14.7 µM (active)
same,AC50,[3],15.8 µM (active) and 20.4 µM (active)
same,outcome,[15],inactive
same,outcome,[16],inactive
same,outcome,[17],inactive
same,outcome,[18],inactive
same,outcome,[4],inactive
same,outcome,[5],inactive
same,outcome,[6],inactive
same,outcome,[7],inactive
same,outcome,[8],inactive
same,outcome,[9],inactive
same,outcome,[10],inactive
same,outcome,[11],inactive
same,outcome,[12],inactive
same,outcome,[13],inactive
same,outcome,[14],inactive
O=[N+]([O-])c1cc(C(F)(F)F)c(Cl)c([N+](=O)[O-])c1Nc1ncc(C(F)(F)F)cc1Cl,outcome,[1],inactive
same,AC50,[2],328 nM (active)
same,AC50,[3],650 nM (active)
same,AC50,[15],0.638 µM (active)
same,outcome,[16],inactive
same,AC50,[17],7.56 µM (active)
same,AC50,[18],9.47 µM (active)
same,AC50,[4],1.06 µM (active)
same,AC50,[5],0.934 µM (active)
same,AC50,[6],1.44 µM (active)
same,AC50,[7],800 nM (active)
same,AC50,[8],0.924 µM (active)
same,AC50,[9],0.94 µM (active)
same,AC50,[10],1.06 µM (active)
same,AC50,[14],0.962 µM (active)
S=C1NCCN1,outcome,[2],inactive
same,outcome,[3],inactive
same,outcome,[16],inactive
same,outcome,[17],inactive
same,outcome,[18],inactive
same,outcome,[4],inactive
same,outcome,[5],inactive
same,outcome,[6],inactive
same,outcome,[7],inactive
same,outcome,[8],inactive
same,outcome,[9],inactive
same,outcome,[10],inactive
same,outcome,[14],inactive
COP(=O)(NC(C)=O)SC (configuration not stated),AC50,[1],0.00708 µM (active)
same,outcome,[1],inactive
same,AC50,[2],15000 nM (active)
same,outcome,[2],inactive
same,outcome,[3],inactive
same,outcome,[16],inactive
same,outcome,[17],inactive
same,outcome,[18],inactive
same,outcome,[4],inactive
same,outcome,[5],inactive
same,outcome,[6],inactive
same,outcome,[7],inactive
same,outcome,[8],inactive
same,outcome,[9],inactive
same,outcome,[10],inactive
same,outcome,[11],inactive
same,outcome,[12],inactive
same,outcome,[14],inactive
CN(C)[C@@H]1C(=O)C(C(N)=O)=C(O)[C@@]2(O)C(=O)C3=C(O)c4c(O)cccc4[C@@](C)(O)[C@H]3[C@H](O)[C@@H]12,outcome,[1],inactive
same,outcome,[2],inactive
same,AC50,[3],88200 nM (active)
same,AC50,[15],116 µM (active)
same,AC50,[16],12.1 µM (active)
same,outcome,[17],inactive
same,outcome,[18],inactive
same,AC50,[4],50 µM (active)
same,AC50,[5],70.5 µM (active)
same,outcome,[6],inactive
same,outcome,[7],inactive
same,AC50,[8],60.9 µM (active)
same,AC50,[9],50 µM (active)
same,AC50,[10],50 µM (active)
same,AC50,[14],72.5 µM (active)
O=C(O)c1cc(Oc2ccc(C(F)(F)F)cc2Cl)ccc1[N+](=O)[O-],outcome,[1],inactive
N#CSCSC#N,outcome,[1],inactive
COP(=O)(OC)C(O)C(Cl)(Cl)Cl (configuration not stated),AC50,[2],18.4 µM (active) and 3.54 µM (active)
same,AC50,[3],31.7 µM (active) and 15 µM (active)
same,outcome,[16],inactive
same,outcome,[17],inactive
same,outcome,[18],inactive
same,outcome,[4],inactive
same,AC50,[5],26.8 µM (active)
same,outcome,[6],inactive
same,outcome,[7],inactive
same,AC50,[8],36.9 µM (active)
same,AC50,[9],50 µM (active)
same,AC50,[10],50 µM (active)
same,outcome,[14],inactive
